# The supplement of paper PMC12350171
# Structures can show the parent of a compound that is named as a salt. Unmarked numbers belong to inactive results.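 How the source made its calls: active = AUC significantly below DMSO controls by Student t-fit with adjusted P under 0.01; inactive = not significantly reduced.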
# Test system: Haemophilus parainfluenzae
# Assay: growth AUC normalised to DMSO control (fraction of control); higher = less growth inhibition, active = hit call of the paper
# Conditions: 20 µM
# In short: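 Pathogens passaged twice anaerobically were inoculated at a starting OD578 of 0.01 into pre-reduced mGAM plates with drug at 20 μM and 1% DMSO, sealed with breathable membranes. Haemophilus parainfluenzae medium was supplemented with hemin and NAD. OD578 was read hourly for 24 h, with three biological replicates. Growth-curve AUC was computed by the trapezoidal rule up to the exponential-to-stationary transition and normalised to DMSO controls on the same plate.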
row,Structure (SMILES),growth AUC normalised to DMSO control
1,CC(C)NC[C@H](O)COc1cccc2ccccc12 [(S)-(-)-Propranolol hydrochloride],1.03
2,CC(=O)O[C@]1(C(C)=O)CC[C@H]2[C@@H]3C=C(C)C4=CC(=O)CC[C@]4(C)[C@H]3CC[C@@]21C [Megestrol acetate],1.06
3,CCOc1ccc2c(c1)C(C)=CC(C)(C)N2 [Ethoxyquin],0.94
4,Cc1cccc(C)c1NC(=O)C1CCCCN1C (centres undefined) [Mepivacaine hydrochloride],1.07
5,NC(=O)N1c2ccccc2CC(=O)c2ccccc21 [Oxcarbazepine],0.954
6,O=C(O)c1cc(-c2ccc(F)cc2F)ccc1O [Diflunisal],0.916
7,CCN(CC)CCOCCOC(=O)C1(c2ccccc2)CCCC1 [Carbetapentane citrate],1
8,N[C@@H](C(=O)N[C@@H]1C(=O)N2C(C(=O)O)=C(Cl)CS[C@H]12)c1ccccc1 [Cefaclor hydrate],0.97
9,CCN(CC)CCNC(=O)c1cc(Br)c(N)cc1OC [Bromopride],1.03
10,N=C(N)NCCN1CCCCCCC1 [Guanethidine sulfate],1.03
11,Clc1ccc(Cn2c(CN3CCCC3)nc3ccccc32)cc1 [Clemizole hydrochloride],0.982
12,CN(C(=O)C(Cl)Cl)c1ccc(OC(=O)c2ccco2)cc1 [Diloxanide furoate],0.954
13,CO[C@H]1/C=C/O[C@@]2(C)Oc3c(C)c(O)c4c(O)c(c(/C=N/N5CCN(C)CC5)c(O)c4c3C2=O)NC(=O)/C(C)=C\C=C\[C@H](C)[C@H](O)[C@@H](C)[C@@H](O)[C@@H](C)[C@H](OC(C)=O)[C@@H]1C [Rifampicin],0.0335 (active)
14,N/C(=N\C(=O)c1nc(Cl)c(N)nc1N)NCc1ccccc1 [Benzamil hydrochloride],0.991
15,CC1(C)S[C@@H]2[C@H](NC(=O)[C@H](NC(=O)N3CCNC3=O)c3ccccc3)C(=O)N2[C@H]1C(=O)O [Azlocillin sodium salt],0.0396 (active)
16,Cn1c(=O)c2c(ncn2CC2OCCO2)n(C)c1=O [Doxofylline],1.02
17,CCOc1ccccc1OC(c1ccccc1)C1CNCCO1 (centres undefined) [Reboxetine mesylate],1.01
18,Nc1nc(N)nc(-c2cc(Cl)ccc2Cl)n1 [Irsogladine maleate],1.01
19,C[C@H](CCC(=O)O)[C@H]1CC[C@H]2[C@@H]3[C@@H](O)C[C@@H]4C[C@H](O)CC[C@]4(C)[C@H]3CC[C@]12C [Urosiol],1.01
20,COCCOC(=O)C1=C(C)NC(C)=C(C(=O)OC/C=C/c2ccccc2)C1c1cccc([N+](=O)[O-])c1 (centres undefined) [Cilnidipine],1

row,Structure (SMILES),growth AUC normalised to DMSO control
1,CC1(C)OC(=O)NC1=O [Dimethadione],1
2,Cn1cnc([N+](=O)[O-])c1Sc1ncnc2[nH]cnc12 [Azathioprine],1.11
3,NC(=O)N1c2ccccc2C=Cc2ccccc21 [Carbamazepine],0.989
4,CCN1CCCC1CNC(=O)c1cc(S(=O)(=O)CC)c(N)cc1OC (centres undefined) [Amisulpride],0.997
5,CN(C)CCN1C(=O)c2ccccc2N(C)c2ccccc21 [Dibenzepine hydrochloride],0.97
6,CN(Cc1cnc2nc(N)nc(N)c2n1)c1ccc(C(=O)N[C@@H](CCC(=O)O)C(=O)O)cc1 [Amethopterin],0.0201 (active)
7,CN1CCC[C@@H]1CCO[C@](C)(c1ccccc1)c1ccc(Cl)cc1 [Clemastine fumarate],0.973
8,CC(=O)N[C@@H](CC(=O)O)C(=O)N[C@@H](CCC(=O)O)C(=O)O [Spaglumic acid],1.04
9,Cc1cccn2c(=O)c(-c3nnn[nH]3)cnc12 [Pemirolast potassium],0.933
10,CC(COc1ccccc1)N(CCCl)Cc1ccccc1 (centres undefined) [Phenoxybenzamine hydrochloride],1.01
11,CC(C)[N+](C)(CCOC(=O)C1c2ccccc2Oc2ccccc21)C(C)C [Propantheline bromide],0.988
12,CCC[C@H](N[C@@H](C)C(=O)N1[C@H](C(=O)O)C[C@@H]2CCCC[C@@H]21)C(=O)OCC [Perindopril],1.01
13,Cc1oncc1C(=O)Nc1ccc(C(F)(F)F)cc1 [Leflunomide],0.978
14,C/C(=C(\CCOP(=O)(O)O)SC(=O)c1ccccc1)N(C=O)Cc1cnc(C)nc1N [Benfotiamine],0.999
15,Nc1ccc(S(N)(=O)=O)cc1 [Sulfanilamide],0.997
16,Cc1cn([C@H]2C=C[C@@H](CO)O2)c(=O)[nH]c1=O [Stavudine],1.02
17,C[C@@H](c1ncncc1F)[C@](O)(Cn1cncn1)c1ccc(F)cc1F [Voriconazole],0.977
18,COc1cc(OC)c(C(=O)CCCN2CCCC2)c(OC)c1 [Buflomedil hydrochloride],1.01
19,CC(=O)c1ccc2c(c1)N(CCCN1CCC(CCO)CC1)c1ccccc1S2 [Piperacetazine],1.09
